High-throughput results as filed in PubChem BioAssay.
Pf Dd2 inh: P. falciparum Dd2 growth inhibitors, primary screen, SYBR Green fluorescence, single dose replicates | 72 h; active compounds read low | activity change, % at 10 µM | 2.3% of 94,000 active; in the data active = activity change below about -80%; inconclusive = no clear call, values can overlap the other calls
C diff HTS: C. difficile growth inhibitors, primary screen, HTS; Clostridium difficile clinical isolate growth, OD600, 24 h; active compounds read low; growth activity, negative = inhibition, % at 16 µg/mL (by protocol); 0.25% of 86,000 active;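 active = mean growth activity at or below -80% and every replicate also at or below -80%; inconclusive = mean at or below -80% but some replicate above -80%; inactive = mean growth activity above -80%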
Large screens that a line does not name were inactive; ! = not confirmed by another sample. Shown are actives, neighbours in structure and some others; about 2.3% of the full set was active somewhere.

CC(C)NC(=O)N1[C@H](C#N)[C@H](c2ccccc2-c2ccc(F)cc2)[C@@H]1CO	Pf Dd2 inh -90
C[C@H]1CCCCO[C@@H](CN(C)C(=O)Nc2ccccc2)[C@@H](C)CN([C@@H](C)CO)C(=O)c2cc(NC(=O)Cc3ccccc3)ccc2O1	none (no result: C diff HTS)
Cc1noc(C)c1S(=O)(=O)Nc1ccc2c(c1)C(=O)N([C@H](C)CO)C[C@@H](C)[C@@H](CN(C)S(=O)(=O)c1ccccc1)OCCCC[C@@H](C)O2	none
C[C@@H]1CCCCO[C@@H](CN(C)C(=O)Nc2cccc3ccccc23)[C@@H](C)CN([C@H](C)CO)C(=O)c2cc(NC(=O)Cc3ccccc3)ccc2O1	Pf Dd2 inh -83.7
C[C@@H]1CN([C@H](C)CO)C(=O)c2c(c3ccccc3n2C)-c2ccccc2CO[C@@H]1CN(C)C(=O)Nc1cccc(F)c1	none (no result: C diff HTS)
COc1ccc2c3c([nH]c2c1)[C@H](CO)N(Cc1ccc(F)cc1)CC31CCN(C)CC1	none
C[C@H](CO)N1C[C@H](C)[C@H](CN(C)Cc2ccc(Cl)c(Cl)c2)Oc2ccc(NC(=O)Cn3cnnn3)cc2C1=O	none
C[C@H]1CN([C@@H](C)CO)C(=O)c2cccc(NS(=O)(=O)c3ccc(F)cc3)c2O[C@H]1CN(C)Cc1ccc(Cl)c(Cl)c1	Pf Dd2 inh -82
C[C@@H]1CN([C@H](C)CO)S(=O)(=O)c2ccc(C#Cc3ccccc3F)cc2O[C@H]1CN(C)C(=O)c1ccc2c(c1)OCO2	Pf Dd2 inh -81!
Cc1noc(C)c1S(=O)(=O)N(C)C[C@@H]1OCCCC[C@H](C)Oc2ccc(NC(=O)Nc3cccc4ccccc34)cc2C(=O)N([C@H](C)CO)C[C@H]1C	none
Cc1ccc(S(=O)(=O)Nc2cccc3c2O[C@H](CN(C)C(=O)NC2CCCCC2)[C@@H](C)CN([C@H](C)CO)C3=O)cc1	none
O=C(C1CCCC1)N1CC(=O)N2[C@H](C1)[C@@H](c1ccc(Br)cc1)[C@@H]2CO	none
C[C@H]1CN([C@@H](C)CO)C(=O)c2cccc(NC(=O)CCCCCC(=O)Nc3ccccc3N)c2O[C@H]1CN(C)Cc1ccc(Oc2ccccc2)cc1	Pf Dd2 inh -89.5
C[C@@H]1CCCCO[C@H](CN(C)S(=O)(=O)c2ccc(Cl)cc2)[C@H](C)CN([C@@H](C)CO)C(=O)c2cc(NC(=O)Nc3cccc4ccccc34)ccc2O1	none
C[C@H](NC(=O)C[C@@H]1C=C[C@H](NC(=O)C2CC2)[C@@H](CO)O1)c1ccccc1	none
C[C@H](CO)N1C[C@H](C)[C@H](CN(C)C(=O)C2CCCCC2)OCCCC[C@H](C)Oc2ccc(NS(=O)(=O)c3ccccc3)cc2C1=O	none
COCC(=O)Nc1ccc2c(c1)[C@@H]1C[C@@H](CC(=O)NCc3ccccc3OC)O[C@@H](CO)[C@@H]1O2	none
COc1ccc2c3c([nH]c2c1)[C@@H](CO)NCC31CCN(C(=O)C2CCOCC2)CC1	Pf Dd2 inh -82
COc1ccc(S(=O)(=O)Nc2ccc3c(c2)[C@H]2C[C@@H](CC(=O)O)O[C@@H](CO)[C@H]2O3)cc1	none
C[C@@H]1CCCCO[C@H](CN(C)C(=O)Nc2cccc3ccccc23)[C@H](C)CN([C@@H](C)CO)C(=O)c2cc(NC(=O)Nc3ccccc3)ccc2O1	none
C[C@@H]1CN([C@H](C)CO)C(=O)c2c(c3ccccc3n2C)-c2ccccc2CO[C@@H]1CN(C)S(=O)(=O)c1ccc(Cl)cc1	Pf Dd2 inh -81 (no result: C diff HTS)
COCC(=O)N1C[C@H](C)[C@H](OC)CN(C)C(=O)c2cc(NC(=O)Nc3cccc(F)c3)ccc2OC[C@H]1C	none (no result: C diff HTS)
CCCC(=O)Nc1ccc2c(c1)C(=O)N(C)C[C@H](OC)[C@H](C)CN(CCC(F)(F)F)[C@H](C)CO2	none
C[C@@H]1CCCCO[C@H](CN(C)C(=O)Nc2ccc(C(F)(F)F)cc2)[C@@H](C)CN([C@H](C)CO)C(=O)c2cc(NC(=O)Cc3ccccc3)ccc2O1	Pf Dd2 inh -88
C[C@@H]1CN([C@H](C)CO)C(=O)c2cccc(NS(=O)(=O)c3ccc(F)cc3)c2O[C@@H]1CN(C)Cc1ccc(C(=O)Nc2ccccc2N)cc1	Pf Dd2 inh -86
Cc1noc(C)c1S(=O)(=O)Nc1cccc2c1O[C@H](CN(C)CC1CC1)[C@H](C)CN([C@@H](C)CO)C2=O	none
Cc1noc(C)c1S(=O)(=O)N(C)C[C@H]1OCCCC[C@H](C)Oc2ccc(NC(=O)Nc3cccc4ccccc34)cc2C(=O)N([C@@H](C)CO)C[C@@H]1C	Pf Dd2 inh -85
COc1ccc(NC(=O)Nc2ccc3c(c2)C(=O)N([C@H](C)CO)C[C@@H](C)[C@@H](CN(C)CC2CCCCC2)OCCCC[C@H](C)O3)cc1	none
N#C[C@@H]1[C@@H](c2ccccc2)[C@@H](CO)N1C(=O)c1cccnc1	none
C[C@@H]1CN([C@H](C)CO)C(=O)Cc2cc(NC(=O)Nc3ccc(F)cc3)ccc2O[C@@H]1CN(C)Cc1ccc(C(F)(F)F)cc1	none
COc1cccc(C#Cc2ccc([C@@H]3[C@H]4CN(C(=O)c5ccccc5)CC(=O)N4[C@H]3CO)cc2)c1	none
C[C@@H]1CCCCO[C@H](CN(C)C(=O)Nc2cccc3ccccc23)[C@@H](C)CN([C@@H](C)CO)C(=O)c2cc(N(C)C)ccc2O1	Pf Dd2 inh -83
C[C@@H]1CN([C@H](C)CO)C(=O)c2cc(N(C)C)ccc2O[C@@H](C)CCCCO[C@H]1CN(C)C(=O)Nc1cccc2ccccc12	none (no result: Pf Dd2 inh)
OC[C@H]1[C@@H](c2ccc(C#CC3CCCC3)cc2)[C@H]2CN(CCC(F)(F)F)CCCCN21	none
C[C@@H]1CN([C@H](C)CO)C(=O)c2cc(C#Cc3cccc(F)c3)cnc2O[C@@H]1CN(C)C(=O)c1ccccc1F	Pf Dd2 inh -81
COCC(=O)N1CCC2(CC1)CN(Cc1cccc(OC)c1)[C@@H](CO)c1[nH]c3cc(OC)ccc3c12	Pf Dd2 inh -92
C[C@H](CO)N1C[C@H](C)[C@@H](CN(C)S(=O)(=O)c2ccc(F)cc2)OCc2ccccc2-c2c(n(C)c3ccccc23)C1=O	none (no result: C diff HTS)
CO[C@@H]1CN(C)C(=O)c2cc(NC(=O)c3ccc(Oc4ccccc4)cc3)ccc2OC[C@H](C)NC[C@H]1C	none
CO[C@@H](CN(C)C(=O)c1ccc2c(c1)OCO2)[C@H](C)CN([C@H](C)CO)S(=O)(=O)c1ccccc1	none (no result: C diff HTS)
C[C@@H]1CN([C@H](C)CO)C(=O)c2cc(NC(=O)Nc3cccc4ccccc34)ccc2O[C@@H](C)CCCCO[C@H]1CN(C)S(=O)(=O)c1ccc(Cl)cc1	Pf Dd2 inh inconclusive
C[C@@H]1CCCCO[C@@H](CN(C)C(=O)Nc2ccc(C(F)(F)F)cc2)[C@H](C)CN([C@H](C)CO)C(=O)c2cc(NC(=O)Cc3ccccc3)ccc2O1	none
COCC(=O)N1CC(=O)N2[C@H](CO)[C@@H](c3ccc(-c4ccccc4F)cc3)[C@@H]2C1	none
Cc1noc(C)c1NC(=O)N(C)C[C@@H]1Oc2ccc(NS(=O)(=O)c3cn(C)cn3)cc2CC(=O)N([C@H](C)CO)C[C@H]1C	Pf Dd2 inh -83
COc1ccccc1CN1[C@H](CO)[C@@H]2c3ccccc3N(C(=O)C3CCCCC3)C[C@@H]21	none
COc1ccc(-c2ccccc2[C@H]2[C@@H](C#N)N(C(=O)C3CCCC3)[C@H]2CO)cc1	Pf Dd2 inh -98
CN1CCN(C(=O)C[C@H]2C[C@H]3c4cc(NC(=O)Nc5ccc(C(F)(F)F)cc5)ccc4O[C@H]3[C@H](CO)O2)CC1	none
